For part of these data: Potency and affinity values are given separately. Activity calls are given as the source filed them.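 Rule for the calls, unless noted: active = earlier screen potentiator hit that boosts the TRPC4 ion channel at some dose, with a dose response; inactive = no potentiation, no dose response, or not a prior hit.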
How the values were obtained:
[1] = test system: TRPC4 beta (transient receptor potential cation channel C4), mouse; test: TRPC4 cation channel opening, retest – cell-based, Fluo4 calcium, HEK293 TRPC4beta/mu-opioid, duplicates, 10 µM, confirmation (AID 2426;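 active = fluorescence ratio normalized to control raised more than 50% in primary screen plus both repeat runs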); settings: Fluo4 calcium fluorescence, at 10 µM; active compounds read high
[2] = test system: transient receptor potential cation channel C4 beta (TRPC4), mouse; test: TRPC4 cation channel opening, second retest – cell-based, second round, Fluo4, HEK293 TRPC4beta/mu-opioid, 1 µM, confirmation (AID 2461;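 active = primary screen active and over 50% activation in each of two duplicate runs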); settings: Fluo4 calcium fluorescence, at 1 µM; active compounds read high
[3] = test system: TRPC4 (transient receptor potential cation channel C4 beta), mouse; test: potentiation of DAMGO EC20 TRPC4 response – cell-based, second round, Fluo-4, HEK293 TRPC4beta/mu-opioid, 1 µM, confirmation (AID 2554;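 active = primary screen hit whose fluorescence ratio, in both repeats, exceeds the weak agonist control mean by 3 SD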); settings: DAMGO EC20, Fluo-4 calcium flux, at 1 µM; active compounds read high
[4] = test system: TRPC4 beta (transient receptor potential cation channel C4), mouse; test: potentiation of DAMGO EC20 TRPC4 response – cell-based, Fluo-4, HEK293 TRPC4beta/mu-opioid, confirmation (AID 2555;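 active = primary screen hit whose calcium fluorescence ratio, in both repeats, exceeds the weak agonist control mean by 3 SD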); settings: DAMGO EC20, Fluo-4 calcium flux, at 10 µM; active compounds read high
[5] = molecular target: Short transient receptor potential channel 4 (Mus musculus) (UniProt Q9QUQ5); test: blockers of DAMGO-evoked TRPC4 calcium flux – cell-based, Fluo4, HEK293 TRPC4beta/mu-opioid, confirmation (AID 2636;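 active = calcium signal cut by more than 3 SD below the full-agonist control yet still positive, in both repeats and the earlier primary screen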); settings: at 10 µM; active compounds read high
Short transient receptor potential channel 4 (Mus musculus), sequence (Q9QUQ5 whole entry, looked up): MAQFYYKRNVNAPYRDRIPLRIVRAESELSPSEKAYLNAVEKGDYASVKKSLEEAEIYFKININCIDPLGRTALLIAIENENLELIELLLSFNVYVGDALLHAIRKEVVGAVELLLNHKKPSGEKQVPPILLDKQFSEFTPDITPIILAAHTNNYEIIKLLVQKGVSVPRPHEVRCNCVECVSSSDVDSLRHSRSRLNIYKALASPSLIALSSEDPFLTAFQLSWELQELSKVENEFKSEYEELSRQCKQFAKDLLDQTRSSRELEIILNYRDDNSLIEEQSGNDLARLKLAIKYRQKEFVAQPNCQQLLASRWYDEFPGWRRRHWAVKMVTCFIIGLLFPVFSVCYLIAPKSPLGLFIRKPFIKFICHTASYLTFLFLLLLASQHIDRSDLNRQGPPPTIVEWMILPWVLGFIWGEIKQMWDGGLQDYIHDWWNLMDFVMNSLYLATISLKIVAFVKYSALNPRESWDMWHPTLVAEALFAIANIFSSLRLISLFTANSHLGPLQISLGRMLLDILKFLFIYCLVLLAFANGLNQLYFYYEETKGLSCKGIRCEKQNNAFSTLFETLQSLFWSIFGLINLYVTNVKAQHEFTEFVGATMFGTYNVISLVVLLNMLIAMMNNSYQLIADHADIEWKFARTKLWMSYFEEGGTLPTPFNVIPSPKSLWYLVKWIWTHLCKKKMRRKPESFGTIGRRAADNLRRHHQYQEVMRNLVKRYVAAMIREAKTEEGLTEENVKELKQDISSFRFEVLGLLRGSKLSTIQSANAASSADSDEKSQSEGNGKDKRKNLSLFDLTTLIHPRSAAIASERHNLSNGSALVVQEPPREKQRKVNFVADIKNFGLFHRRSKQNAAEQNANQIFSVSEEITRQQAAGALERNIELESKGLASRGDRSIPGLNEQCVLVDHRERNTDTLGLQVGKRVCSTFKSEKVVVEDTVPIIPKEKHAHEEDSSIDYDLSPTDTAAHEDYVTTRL

[6] = molecular target: Short transient receptor potential channel 4 (Mus musculus) (UniProt Q9QUQ5); test: blockers of DAMGO-evoked TRPC4 calcium flux – cell-based, second round, Fluo4, HEK293 TRPC4beta/mu-opioid, 1 µM, confirmation (AID 2637;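 active = calcium signal ratio cut to more than 3 SD under the fully stimulated control mean yet still positive, in both repeats and the primary screen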;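 for inhibition: percent of integrated ratio relative to wells lacking test compound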); settings: at 1 µM; active compounds read high
[7] = molecular target: Short transient receptor potential channel 4 (Mus musculus) (UniProt Q9QUQ5); test: calcium entry via TRPC4 opening agents – cell-based, HEK293 TRPC4/mu-opioid, Fluo-4 calcium, dose response (AID 434937;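 active = primary screen activator hit with a dose response curve and TRPC4 channel activation at any tested dose; inactive = no activation, no dose response, or not a primary hit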)
[8] = molecular target: Short transient receptor potential channel 4 (Mus musculus) (UniProt Q9QUQ5); test: potentiation of DAMGO-evoked TRPC4 calcium signal – cell-based, HEK293 TRPC4/mu-opioid, Fluo-4 calcium, EC20 DAMGO, dose response (AID 434941);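 note: calcium entry triggered by an EC20 dose of DAMGO at the co-expressed mu-opioid receptor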
[9] = molecular target: Short transient receptor potential channel 4 (Mus musculus) (UniProt Q9QUQ5); test: block of DAMGO-driven TRPC4 calcium entry – cell-based, HEK293 TRPC4/mu-opioid, Fluo-4 calcium, dose response (AID 434942;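 active = primary screen inhibitor hit that blocks the TRPC4 channel at some tested dose, yielding a dose curve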)
[10] = molecular target: Short transient receptor potential channel 6 (Mus musculus) (UniProt Q61143); test: TRPC6 blockade by TRPC4 inhibitor hits – cell-based, HEK293, membrane potential dye, duplicate, selectivity assay for TRPC4 inhibitor project, confirmation (AID 434948;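 active = active in primary screen and both duplicates, each dropping signal beyond three positive-control SD with fluorescence still positive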); settings: HEK293 TRPC6, membrane potential dye fluorescence, at 10 µM, stimulated with maximal-effect acetylcholine; active compounds read high
Short transient receptor potential channel 6 (Mus musculus), sequence (Q61143 whole entry, looked up): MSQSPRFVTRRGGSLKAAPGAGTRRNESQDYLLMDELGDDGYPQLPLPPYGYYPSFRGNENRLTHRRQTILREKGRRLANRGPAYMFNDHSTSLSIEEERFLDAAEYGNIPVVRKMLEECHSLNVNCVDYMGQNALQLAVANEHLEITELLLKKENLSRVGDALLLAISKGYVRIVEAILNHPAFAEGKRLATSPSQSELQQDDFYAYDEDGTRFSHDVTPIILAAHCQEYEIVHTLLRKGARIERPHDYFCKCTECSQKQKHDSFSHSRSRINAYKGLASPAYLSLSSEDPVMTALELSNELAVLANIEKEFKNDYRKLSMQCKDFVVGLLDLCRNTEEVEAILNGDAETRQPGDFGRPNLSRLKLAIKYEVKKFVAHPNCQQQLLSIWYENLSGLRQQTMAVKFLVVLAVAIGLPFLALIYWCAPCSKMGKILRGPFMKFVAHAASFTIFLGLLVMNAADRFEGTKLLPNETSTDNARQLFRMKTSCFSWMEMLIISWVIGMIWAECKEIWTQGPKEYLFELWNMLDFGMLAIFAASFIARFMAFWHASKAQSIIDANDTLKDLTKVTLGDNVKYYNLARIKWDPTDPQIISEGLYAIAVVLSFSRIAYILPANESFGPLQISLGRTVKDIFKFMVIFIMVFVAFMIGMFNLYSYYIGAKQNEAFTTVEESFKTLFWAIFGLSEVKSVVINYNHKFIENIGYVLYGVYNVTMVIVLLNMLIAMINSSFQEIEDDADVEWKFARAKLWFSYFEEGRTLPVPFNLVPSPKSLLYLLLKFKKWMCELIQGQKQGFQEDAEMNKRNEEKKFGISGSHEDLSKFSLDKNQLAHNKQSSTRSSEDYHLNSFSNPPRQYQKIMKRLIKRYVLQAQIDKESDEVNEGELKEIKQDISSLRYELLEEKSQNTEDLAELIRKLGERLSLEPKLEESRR

[11] = molecular target: Short transient receptor potential channel 6 (Mus musculus) (UniProt Q61143); test: TRPC6 opening by TRPC4 activator hits – cell-based, HEK293, membrane potential dye, duplicate, selectivity assay for TRPC4 activator project, confirmation (AID 434950;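 active = membrane potential signal rise above negative control mean plus 3 SD in both duplicates, also active in the earlier TRPC4 screen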); settings: HEK293 TRPC6, membrane potential fluorescence, at 10 µM; activation: active compounds read high; outcome: activation
[12] = molecular target: Short transient receptor potential channel 6 (Mus musculus) (UniProt Q61143); test: positive modulators of mouse TRPC6 channel – HEK293 cells, membrane potential dye, duplicate, selectivity assay for TRPC4 potentiator project, confirmation (AID 434952;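 active = compound raising the membrane signal above positive-control mean plus 3 SD in both repeats, and a primary screen hit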); settings: HEK293 TRPC6, membrane potential dye fluorescence, at 10 µM, maximal acetylcholine added after compound; active compounds read high
[13] = molecular target: Short transient receptor potential channel 4 (Mus musculus) (UniProt Q9QUQ5); test: calcium flux activators in TRPC4/5HT1a cells, counter-screen for TRPC4 activator project, cell-based, second counter screen, HEK293 TRPC4/5HT1a, Fluo-4 (AID 434977;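 active = calcium signal rise above buffer-control mean plus 5 SD in both duplicates, and also a hit in the primary screen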); settings: Fluo-4 calcium flux, at 10 µM; active compounds read high
[14] = serotonin-gated TRPC4 signal block – cell-based, second counter screen, HEK293 TRPC4/5HT1a, Fluo-4, counter-screen for TRPC4 inhibitor project, confirmation (AID 434978;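 active = primary screen active whose calcium signal fell more than 3 SD beyond the full-serotonin control mean in both duplicate plates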;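 for outcome: serotonin given first at submaximal then at maximal dose after compound preincubation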); settings: Fluo-4 calcium flux, at 10 µM, serotonin added to trigger calcium flux; active compounds read high
[15] = test system: TRPC4 (mouse), co-expressed with 5HT1a in HEK293; test: enhancement of serotonin-evoked TRPC4 response – cell-based, second counter screen, HEK293 TRPC4/5HT1a, Fluo-4, counter-screen for TRPC4 potentiator project, confirmation (AID 434979;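 active = signal rise over 3 SD above mean of control wells given weak agonist, in both repeats and first screen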); settings: Fluo-4 calcium flux, at 10 µM, serotonin added at its EC20 dose; active compounds read high
[16] = nonspecific calcium rise without TRPC4 – cell-based, HEK293 mu-opioid receptor line, counter-screen for TRPC4 activator project, confirmation (AID 449723;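 active = hit in primary screen, with calcium signal over 5 SD above buffer well mean in both duplicates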;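 note: counter screen cells carry the mu-opioid receptor alone and lack TRPC4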); settings: HEK293 mu-opioid cells, Fluo-4 calcium fluorescence, at 10 µM; active compounds read high
[17] = nonspecific potentiation of DAMGO calcium response – cell-based, HEK293 mu-opioid receptor line, counter-screen for TRPC4 allosteric potentiator project, confirmation (AID 449724;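 active = calcium signal rise more than 3 SD above the low-dose agonist control mean, in both duplicate plates and the primary screen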); settings: HEK293 mu-opioid receptor cells, Fluo-4 calcium flux, at 10 µM, compound added before EC20 DAMGO stimulus; active compounds read high

COc1ccc(N=C2SCC(=O)N2Cc2ccccc2)cc1
inactive: outcome [1] | outcome [2] | outcome [3] | outcome [4] | outcome [5] | outcome [6] | outcome [7] | outcome [8] | outcome [9] | outcome [10] | outcome [11] | outcome [12] | outcome [13] | outcome [14] | outcome [15] | outcome [16] | outcome [17]

NNc1ccc(Cc2ccc(Cl)cc2Cl)nn1
inactive: outcome [1] | outcome [2] | outcome [3] | outcome [4] | outcome [5] | outcome [6] | outcome [7] | outcome [8] | outcome [9] | outcome [10] | outcome [11] | outcome [12] | outcome [13] | outcome [14] | outcome [16] | outcome [17]
active: potentiation [15] 15.2%

COc1ccc(CCN(C)C(=O)c2cc(S(=O)(=O)N3CCCCC3)ccc2Cl)cc1OC
inactive: outcome [1] | outcome [2] | outcome [3] | outcome [4] | outcome [5] | outcome [6] | outcome [7] | outcome [8] | outcome [9] | outcome [10] | outcome [11] | outcome [12] | outcome [13] | outcome [14] | outcome [15] | outcome [16] | outcome [17]

c1ccc(Nc2c3c(nc4ccccc24)CCC3)cc1
inactive: outcome [1] | outcome [2] | outcome [3] | outcome [4] | outcome [5] | outcome [6] | outcome [7] | outcome [8] | outcome [9] | outcome [10] | outcome [11] | outcome [12] | outcome [13] | outcome [14] | outcome [15] | outcome [16] | outcome [17]

COc1ccc2c(c1)c1ncn(CCN3CCCC3)c(=O)c1n2C
inactive: outcome [1] | outcome [2] | outcome [4] | outcome [5] | outcome [6] | outcome [7] | outcome [8] | outcome [9] | outcome [10] | outcome [11] | outcome [12] | outcome [13] | outcome [14] | outcome [16] | outcome [17]
active: potentiation [3] 13% | potentiation [15] 12.8%

Cn1c(/N=C/c2ccccc2[N+](=O)[O-])nc2ccccc21
inactive: outcome [1] | outcome [2] | outcome [3] | outcome [4] | outcome [5] | outcome [6] | outcome [7] | outcome [8] | outcome [9] | outcome [10] | outcome [11] | outcome [12] | outcome [13] | outcome [14] | outcome [16] | outcome [17]
active: potentiation [15] 11.9%

Cc1cc(NC(=O)C(C)SCC(=O)N(Cc2ccccc2)c2ccccc2)no1 (stereo not given)
inactive: outcome [1] | outcome [2] | outcome [3] | outcome [4] | outcome [6] | outcome [7] | outcome [8] | outcome [9] | outcome [10] | outcome [11] | outcome [12] | outcome [13] | outcome [15] | outcome [16] | outcome [17]
active: inhibition [5] 90% | inhibition [14] 25.3%

COc1ccc(C(=O)c2no[n+]([O-])c2C(=O)c2ccc(OC)cc2)cc1
active: potentiation [3] 9% | potentiation [4] 50% | potentiation [15] 51.2%
inactive: outcome [1] | outcome [2] | outcome [5] | outcome [6] | outcome [7] | outcome [8] | outcome [9] | outcome [10] | outcome [11] | outcome [12] | outcome [13] | outcome [14] | outcome [16] | outcome [17]

COc1ccc(/C=C(\C#N)C(=O)N2CCOCC2)cc1Br
active: potentiation [4] 17% | potentiation [15] 20.4%
inactive: outcome [1] | outcome [2] | outcome [3] | outcome [5] | outcome [6] | outcome [7] | outcome [8] | outcome [9] | outcome [10] | outcome [11] | outcome [12] | outcome [13] | outcome [14] | outcome [16] | outcome [17]

CCOc1ccc(-n2cnnn2)cc1S(=O)(=O)NCc1ccccc1
inactive: outcome [1] | outcome [2] | outcome [3] | outcome [4] | outcome [5] | outcome [6] | outcome [7] | outcome [8] | outcome [9] | outcome [10] | outcome [11] | outcome [12] | outcome [13] | outcome [14] | outcome [15] | outcome [16] | outcome [17]

Cn1c(=O)n(CCCO)c(=O)c2c1nc1n2CCCN1Cc1ccccc1
inactive: outcome [1] | outcome [2] | outcome [3] | outcome [4] | outcome [7] | outcome [8] | outcome [9] | outcome [10] | outcome [11] | outcome [12] | outcome [13] | outcome [15] | outcome [16] | outcome [17]
active: inhibition [5] 86% | inhibition [6] 46% | inhibition [14] 28.4%

CCc1nc2ccccc2n1Cc1ccccc1F
inactive: outcome [1] | outcome [2] | outcome [3] | outcome [4] | outcome [5] | outcome [6] | outcome [7] | outcome [8] | outcome [9] | outcome [10] | outcome [11] | outcome [12] | outcome [13] | outcome [14] | outcome [15] | outcome [16] | outcome [17]

Cc1[nH]nc(Nc2ccccc2)c1[N+](=O)[O-]
inactive: outcome [1] | outcome [2] | outcome [3] | outcome [4] | outcome [5] | outcome [6] | outcome [7] | outcome [8] | outcome [9] | outcome [10] | outcome [11] | outcome [12] | outcome [13] | outcome [14] | outcome [16] | outcome [17]
active: potentiation [15] 20.8%

O=C(COC(=O)c1cc2c(s1)CCCCC2)NC1CCS(=O)(=O)C1 (stereo not given)
inactive: outcome [1] | outcome [2] | outcome [3] | outcome [4] | outcome [5] | outcome [6] | outcome [7] | outcome [8] | outcome [9] | outcome [10] | outcome [11] | outcome [12] | outcome [13] | outcome [14] | outcome [15] | outcome [16] | outcome [17]

COc1ccc(C(=O)/C=C/C(=O)N(CC(=O)NC2CCCCC2)CC2CCCO2)c(O)c1 (stereo not given)
inactive: outcome [1] | outcome [2] | outcome [3] | outcome [4] | outcome [5] | outcome [6] | outcome [7] | outcome [8] | outcome [9] | outcome [10] | outcome [11] | outcome [12] | outcome [13] | outcome [14] | outcome [15] | outcome [16] | outcome [17]

Reference: PubChem BioAssay
